For some of these results: Measured potencies and affinities stand elsewhere.
What was measured:
Design in all cases: scale not given: direction of the effect not stated beside the values
[1] = target: Protein translocase subunit SecA (Escherichia coli (strain K12)) (UniProt P10408); assay: Assay to Identify E. coli SecA ATPase Inhibitors; format: functional; conditions: 30 µM
[2] = target: T1, Ubiquitin-activating enzyme e1, putative (Leishmania donovani (strain BPK282A1)) (UniProt E9BSI1); assay: Leishmania donovani Ubiquitin Activating Enzyme (LdE1); format: functional; conditions: 30 µM
T1 sequence (whole entry): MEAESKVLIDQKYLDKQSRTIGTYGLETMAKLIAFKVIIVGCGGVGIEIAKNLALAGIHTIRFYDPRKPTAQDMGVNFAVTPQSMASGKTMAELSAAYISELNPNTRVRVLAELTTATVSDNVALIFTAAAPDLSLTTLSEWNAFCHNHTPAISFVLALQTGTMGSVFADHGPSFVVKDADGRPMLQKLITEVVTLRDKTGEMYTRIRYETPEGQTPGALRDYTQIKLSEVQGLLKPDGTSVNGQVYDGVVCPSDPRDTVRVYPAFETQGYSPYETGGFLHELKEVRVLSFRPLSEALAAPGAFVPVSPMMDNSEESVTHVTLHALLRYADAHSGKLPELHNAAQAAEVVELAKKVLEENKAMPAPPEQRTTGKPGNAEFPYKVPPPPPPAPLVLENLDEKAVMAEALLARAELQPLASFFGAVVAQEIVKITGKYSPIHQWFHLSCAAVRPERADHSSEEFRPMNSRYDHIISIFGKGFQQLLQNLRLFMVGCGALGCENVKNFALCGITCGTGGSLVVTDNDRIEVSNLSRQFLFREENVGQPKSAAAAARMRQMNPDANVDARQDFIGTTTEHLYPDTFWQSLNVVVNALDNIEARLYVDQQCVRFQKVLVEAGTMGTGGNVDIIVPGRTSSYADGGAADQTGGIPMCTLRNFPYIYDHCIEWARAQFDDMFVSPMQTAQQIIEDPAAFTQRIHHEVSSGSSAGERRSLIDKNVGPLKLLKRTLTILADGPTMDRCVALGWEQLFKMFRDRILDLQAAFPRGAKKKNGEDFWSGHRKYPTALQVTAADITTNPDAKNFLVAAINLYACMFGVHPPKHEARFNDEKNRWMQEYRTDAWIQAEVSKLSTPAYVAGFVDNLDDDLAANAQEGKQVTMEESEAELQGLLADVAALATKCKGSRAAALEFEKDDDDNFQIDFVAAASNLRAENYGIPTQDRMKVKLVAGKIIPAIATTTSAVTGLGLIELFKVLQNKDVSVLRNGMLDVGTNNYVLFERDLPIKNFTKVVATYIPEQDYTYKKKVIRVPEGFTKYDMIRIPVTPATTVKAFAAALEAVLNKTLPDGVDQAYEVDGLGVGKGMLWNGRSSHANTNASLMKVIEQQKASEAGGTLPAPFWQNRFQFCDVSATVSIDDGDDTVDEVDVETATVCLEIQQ

[3] = target: AMP-activated protein kinase, AMPK (Homo sapiens) (UniProt P54646+O43741+P54619+Q9UGJ0+Q9Y478+Q13131+Q9UGI9); assay: AMP-dependent Kinase enzyme assay. An in vitro enzyme assay that detects ADP turnover that is directly proportional to AMPK activity. This uses naive AMPK that is activated during the assay with MK-8722; format: functional; conditions: 30 µM
[4] = target: Sialic acid-binding Ig-like lectin 9 (Homo sapiens) (UniProt Q9Y336); assay: Hs-Siglec9 ALPHAscreen SOP 20170721; conditions: 10 µM
[5] = test system: Trypanosoma cruzi; assay: Trypanosoma cruzi phosphomannomutase and mannose-1-phosphate guanylyltransferase assay; format: functional; conditions: 10 µM
[6] = target: T2, Arginase-2, mitochondrial (Homo sapiens) (UniProt P78540); assay: in vitro enzyme assay to detect the production of urea directly proportional to the activity of Arginase II; format: functional; conditions: 33.3 µM; also: in the data most compounds retested in dose-response had high values
T2 sequence (whole entry): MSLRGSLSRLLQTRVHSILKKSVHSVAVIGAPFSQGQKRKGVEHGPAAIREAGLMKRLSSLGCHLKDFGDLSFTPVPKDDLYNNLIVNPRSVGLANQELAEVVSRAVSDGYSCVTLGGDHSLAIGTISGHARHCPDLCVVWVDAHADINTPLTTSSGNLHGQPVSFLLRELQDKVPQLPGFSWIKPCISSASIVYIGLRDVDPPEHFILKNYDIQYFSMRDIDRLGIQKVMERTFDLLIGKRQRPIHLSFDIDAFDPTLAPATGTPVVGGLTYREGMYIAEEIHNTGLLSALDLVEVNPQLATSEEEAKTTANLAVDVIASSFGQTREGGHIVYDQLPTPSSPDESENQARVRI

[7] = target: T3, Proteasome subunit beta (Trypanosoma cruzi) (UniProt O96673); assay: Trypanosoma cruzi proteasome chymotrypsin-like activity (TcProtChymo) assay.; also: in the data most compounds retested in dose-response had high values; format: functional; conditions: 9.37 µM
T3 sequence (whole entry): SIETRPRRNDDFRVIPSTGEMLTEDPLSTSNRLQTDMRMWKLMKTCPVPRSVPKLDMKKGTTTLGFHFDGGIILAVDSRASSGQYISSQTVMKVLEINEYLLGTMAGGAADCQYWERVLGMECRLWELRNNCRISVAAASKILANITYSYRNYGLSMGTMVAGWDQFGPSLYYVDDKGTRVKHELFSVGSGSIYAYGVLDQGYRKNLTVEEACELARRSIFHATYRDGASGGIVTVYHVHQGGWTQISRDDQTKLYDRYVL

[8] = species on record: Homo sapiens; assay: To identify inhibition of the IFN signalling (Jak-Stat) pathway via expression of an eGFP reporter gene under the control of an IFN-stimulated response element (ISRE) containing MxA promoter.; format: functional; conditions: 30 µM
[9] = target: T4, Tyrosyl-tRNA synthetase, putative (Trypanosoma cruzi (strain CL Brener)) (UniProt Q4DSP6); assay: Trypanosoma cruzi tyrosyl tRNA synthetase (TcYRS) _High Tyrosine SOP; format: functional; conditions: 30 µM; also: in the data most compounds retested in dose-response had high values
T4 sequence (whole entry): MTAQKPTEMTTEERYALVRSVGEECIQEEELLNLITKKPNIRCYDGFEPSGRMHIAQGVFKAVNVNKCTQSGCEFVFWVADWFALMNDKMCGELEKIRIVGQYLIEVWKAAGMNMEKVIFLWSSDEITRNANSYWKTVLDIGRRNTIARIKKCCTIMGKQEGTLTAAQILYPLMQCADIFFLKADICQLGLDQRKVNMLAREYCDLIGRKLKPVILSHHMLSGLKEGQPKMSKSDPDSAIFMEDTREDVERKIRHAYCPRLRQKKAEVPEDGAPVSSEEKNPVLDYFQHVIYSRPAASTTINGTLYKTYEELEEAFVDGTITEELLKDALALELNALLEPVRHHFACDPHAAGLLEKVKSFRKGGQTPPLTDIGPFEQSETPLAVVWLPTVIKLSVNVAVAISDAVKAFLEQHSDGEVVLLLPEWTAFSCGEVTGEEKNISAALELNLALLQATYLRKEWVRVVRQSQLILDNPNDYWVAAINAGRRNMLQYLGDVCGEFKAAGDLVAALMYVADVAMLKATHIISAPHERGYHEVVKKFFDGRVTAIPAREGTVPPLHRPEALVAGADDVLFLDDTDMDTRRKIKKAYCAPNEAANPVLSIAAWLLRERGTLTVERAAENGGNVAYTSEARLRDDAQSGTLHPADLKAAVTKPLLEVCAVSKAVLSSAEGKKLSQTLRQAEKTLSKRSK

[10] = target: T4, Tyrosyl-tRNA synthetase, putative (Trypanosoma cruzi (strain CL Brener)); assay: Trypanosoma cruzi tyrosyl tRNA synthetase (TcYRS) SOP; format: functional; conditions: 30 µM
[11] = target: Chromo domain-containing protein 1 (Saccharomyces cerevisiae (strain ATCC 204508 / S288c) (Baker's yeast)) (UniProt P32657); assay: ScCHD-1 Enzyme Inhibition Assay; format: functional; conditions: 30 µM; also: in the data most compounds retested in dose-response had high values
Chain of Chromo domain-containing protein 1 (Saccharomyces cerevisiae (strain ATCC 204508 / S288c) (Baker's yeast)) (P32657 whole entry, the tested form may be a part): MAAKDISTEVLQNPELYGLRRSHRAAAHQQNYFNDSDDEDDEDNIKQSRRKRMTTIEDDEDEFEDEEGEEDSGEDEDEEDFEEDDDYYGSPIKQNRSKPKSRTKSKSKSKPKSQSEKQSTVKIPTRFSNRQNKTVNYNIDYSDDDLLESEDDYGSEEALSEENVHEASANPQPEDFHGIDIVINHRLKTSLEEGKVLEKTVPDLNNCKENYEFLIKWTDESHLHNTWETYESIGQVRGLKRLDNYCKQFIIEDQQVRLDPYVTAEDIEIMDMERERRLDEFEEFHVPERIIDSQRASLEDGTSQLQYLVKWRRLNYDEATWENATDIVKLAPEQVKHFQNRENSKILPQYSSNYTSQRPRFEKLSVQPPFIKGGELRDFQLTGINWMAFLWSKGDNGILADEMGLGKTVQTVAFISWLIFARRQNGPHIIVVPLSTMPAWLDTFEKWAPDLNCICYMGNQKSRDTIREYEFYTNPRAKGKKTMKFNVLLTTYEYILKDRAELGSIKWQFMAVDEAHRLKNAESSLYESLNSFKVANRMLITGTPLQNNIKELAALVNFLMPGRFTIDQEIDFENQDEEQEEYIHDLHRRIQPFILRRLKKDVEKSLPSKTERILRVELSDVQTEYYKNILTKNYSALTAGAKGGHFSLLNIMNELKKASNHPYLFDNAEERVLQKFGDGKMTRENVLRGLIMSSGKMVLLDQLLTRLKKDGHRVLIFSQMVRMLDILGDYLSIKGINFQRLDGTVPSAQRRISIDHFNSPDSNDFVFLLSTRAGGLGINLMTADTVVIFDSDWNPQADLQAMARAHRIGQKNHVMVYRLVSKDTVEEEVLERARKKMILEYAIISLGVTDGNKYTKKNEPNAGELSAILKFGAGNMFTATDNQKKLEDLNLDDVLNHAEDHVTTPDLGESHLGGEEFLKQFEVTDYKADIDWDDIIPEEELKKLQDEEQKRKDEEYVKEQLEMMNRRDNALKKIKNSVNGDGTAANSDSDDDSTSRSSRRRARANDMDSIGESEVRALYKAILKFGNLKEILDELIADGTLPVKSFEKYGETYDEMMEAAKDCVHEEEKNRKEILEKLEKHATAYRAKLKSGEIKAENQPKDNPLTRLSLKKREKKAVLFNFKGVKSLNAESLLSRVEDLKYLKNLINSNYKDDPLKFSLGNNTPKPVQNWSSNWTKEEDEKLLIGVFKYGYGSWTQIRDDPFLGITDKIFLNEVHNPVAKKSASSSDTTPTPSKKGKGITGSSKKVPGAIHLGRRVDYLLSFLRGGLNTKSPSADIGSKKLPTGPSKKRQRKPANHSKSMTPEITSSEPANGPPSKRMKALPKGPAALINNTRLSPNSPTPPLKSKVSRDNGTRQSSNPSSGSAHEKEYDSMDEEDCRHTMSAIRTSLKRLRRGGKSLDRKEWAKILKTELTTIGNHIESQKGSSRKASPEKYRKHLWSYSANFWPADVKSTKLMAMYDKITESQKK

Chain of Sialic acid-binding Ig-like lectin 9 (Homo sapiens) (Q9Y336 whole entry): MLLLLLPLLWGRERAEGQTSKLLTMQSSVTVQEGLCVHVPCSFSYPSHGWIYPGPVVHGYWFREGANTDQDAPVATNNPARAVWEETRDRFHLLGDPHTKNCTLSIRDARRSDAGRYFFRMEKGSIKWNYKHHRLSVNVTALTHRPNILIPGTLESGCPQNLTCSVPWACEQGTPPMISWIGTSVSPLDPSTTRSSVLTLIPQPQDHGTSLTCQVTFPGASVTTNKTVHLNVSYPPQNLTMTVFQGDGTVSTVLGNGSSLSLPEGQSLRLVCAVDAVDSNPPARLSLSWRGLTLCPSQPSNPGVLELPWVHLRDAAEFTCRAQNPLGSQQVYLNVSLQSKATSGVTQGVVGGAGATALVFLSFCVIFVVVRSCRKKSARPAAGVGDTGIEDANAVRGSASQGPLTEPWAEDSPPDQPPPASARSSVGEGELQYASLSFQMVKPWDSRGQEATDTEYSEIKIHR
Chain of Protein translocase subunit SecA (Escherichia coli (strain K12)) (P10408 whole entry): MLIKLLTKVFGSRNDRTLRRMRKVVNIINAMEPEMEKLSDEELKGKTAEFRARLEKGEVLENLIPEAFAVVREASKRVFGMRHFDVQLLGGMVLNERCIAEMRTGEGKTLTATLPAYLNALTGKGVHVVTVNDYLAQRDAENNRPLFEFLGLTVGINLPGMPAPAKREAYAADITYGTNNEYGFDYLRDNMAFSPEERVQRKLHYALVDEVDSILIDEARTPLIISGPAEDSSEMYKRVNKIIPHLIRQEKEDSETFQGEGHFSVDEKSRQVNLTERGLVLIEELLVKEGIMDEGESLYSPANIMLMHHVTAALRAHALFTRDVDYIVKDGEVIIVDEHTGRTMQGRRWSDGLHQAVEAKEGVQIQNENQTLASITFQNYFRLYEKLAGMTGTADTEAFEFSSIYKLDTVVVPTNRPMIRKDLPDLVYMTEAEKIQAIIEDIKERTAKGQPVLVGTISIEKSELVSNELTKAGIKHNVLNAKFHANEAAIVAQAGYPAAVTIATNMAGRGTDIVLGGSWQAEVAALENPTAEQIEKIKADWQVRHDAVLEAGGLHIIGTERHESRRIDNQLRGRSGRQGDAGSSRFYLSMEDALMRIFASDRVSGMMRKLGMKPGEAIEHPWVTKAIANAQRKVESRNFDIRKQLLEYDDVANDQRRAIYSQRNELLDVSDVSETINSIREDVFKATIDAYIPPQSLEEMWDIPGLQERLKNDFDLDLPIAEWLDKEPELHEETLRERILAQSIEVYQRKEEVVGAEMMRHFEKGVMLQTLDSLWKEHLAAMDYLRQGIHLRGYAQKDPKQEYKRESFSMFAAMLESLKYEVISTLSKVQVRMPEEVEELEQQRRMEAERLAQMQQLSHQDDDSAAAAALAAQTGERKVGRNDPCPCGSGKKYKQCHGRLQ

| SMILES | Percent Effect [1] [%] | Percent Effect [2] [%] | Percent Effect [3] [%] | Percent Effect [4] [%] | Percent Effect [5] [%] | Percent Effect [6] [%] | Percent Effect [7] [%] | Percent Effect [8] [%] | Percent Effect [9] [%] | Percent Effect [10] [%] | Percent Effect [11] [%] |
| --- | --- | --- | --- | --- | --- | --- | --- | --- | --- | --- | --- |
| CCN1CCOC(CNCc2ccccn2)C1 (configuration not stated) | -1.35 | 0 | -15.7 | 4.04 | 7.19 | 1.8 | -3.64 | -4.24 | 8.37 | 16.1 | -1.88 |
| CC(O)CN1CCN(C(=O)c2cnn(-c3ccc(Cl)cc3)c2)CC1 (configuration not stated) | -8.22 | 5.33 | -3.17 | 23.3 | 6.13 | 5.21 | 11 | 7.52 | 1.64 | 8.64 | -3.32 |
| CCC(C)NC(=O)NCCCn1nc2ccccn2c1=O (configuration not stated) | -2.08 | 13.5 | -4.74 | -3.56 | 7.08 | -3.61 | 16.4 | -114 | 1.48 | 18.5 | -14.5 |
| c1cnc2c(C3CCN(Cc4ccsc4)CC3)n[nH]c2n1 | -4.33 | 20.3 | 10.3 | -8.48 | 5.14 | -1.62 | 17.9 | 18.2 | 3.23 | 9.09 | 20.2 |
| CC(C)c1nnc2n1CCN(C(=O)c1ccc(-n3cnnc3)cc1)C2 | -9.19 | -10.4 | -7.99 | -9.83 | 8.13 | -7.79 | 13.5 | 0.957 | 5.71 | 18.8 | -23.7 |
| CC(C)c1ncc2c(n1)CN(Cc1nc(-c3cccs3)no1)CC2 | -1.45 | -10.8 | -21.1 | -6.68 | -3.99 | 2.4 | 2.33 | 19.6 | 13.9 | 13.4 | 8.9 |
| Cn1nc2c(cc1=O)CN(Cc1coc(-c3cccs3)n1)CC2 | 0.447 | 16.2 | -166 | 5.69 | 4.81 | 0.802 | -1.26 | -8.71 | -2.46 | 3.7 | -4.95 |
| Cc1c(C2CCCN(C(=O)C3CC3)C2)n2c(nc1=O)CCC2 (configuration not stated) | -7.83 | 23 | 2.41 | -4.63 | -0.593 | 0.232 | 15.4 | 3.94 | 4.3 | 11.7 | -11 |
| CCn1cnnc1CNC(=O)NCC(c1cccs1)N1CCCC1 (configuration not stated) | -2.72 | 18.2 | 0.236 | 9.73 | 2.43 | -1.42 | 8.11 | 10.8 | 5.83 | 19.5 | -6.68 |
| O=C(NCc1ccccc1F)N1CCC(C2OCCO2)CC1 | -3.95 | 7.89 | -0.484 | -1.41 | -5.94 | -5.92 | 7.19 | -6.9 | 4.25 | 7.79 | -3.04 |
| c1ccc(-c2noc(CN3CCc4cncnc4C3)n2)nc1 | -3.61 | 10.5 | -27.7 | 10.3 | 8.65 | 1.92 | 9.02 | -4.25 | 13.2 | 12.2 | -10.6 |
| Cc1cccnc1NCCNC(=O)[C@H]1CNC[C@@H](C(=O)N2CCCC2)C1 | -3.94 | 2.74 | -3.43 | 8.93 | 2.38 | 0 | 10.5 | -27.6 | 5.21 | 13.6 | -4.52 |
| CC(=O)N1CCOCC2(CN(Cc3ccc(C)o3)CCO2)C1 (configuration not stated) | -8.61 | 2.67 | 0.553 | -4.1 | 0.591 | 0.699 | 1.67 | 17.8 | 3.19 | 1.28 | -4.82 |
| COCC(=O)NCc1cc(=O)n2c(n1)CN(Cc1ccsc1)CCC2 | -5.93 | 8.11 | 3.64 | -0.625 | -2.83 | 6.05 | 17.9 | -15.7 | 2.16 | 5.13 | 2.68 |
| COc1cnc(N2CCC(Oc3ccccc3OC)(C(=O)O)CC2)nc1 | -5.13 | 11 | 0.422 | 4.04 | 0.595 | -2 | 8.99 | -4.79 | 5.21 | 8.64 | -4.67 |
| O=C(C(CNCc1ccsc1)c1ccccc1)N1CCOCC1 (configuration not stated) | -5.96 | 5.2 | -2.02 | 3.85 | 1.87 | 5.52 | 6.49 | -32.4 | 1.07 | 1.24 | 1.41 |
| O=C(Cn1cc(C(=O)O)ccc1=O)NCc1ccc(F)c(Cl)c1 | -2.28 | 9.33 | -1.08 | -0.406 | 4.91 | -6.87 | 11.7 | 27 | 4.23 | 12.8 | -7.6 |

— ChEMBL document CHEMBL3988442, “University of Dundee, Small-Polar-MMV Screening Library” (2021)
